Screens: PubChem, National Center for Advancing Translational Sciences (NCATS)
The full list was thinned out, with hits kept by preference.
CHX counter: Cycloheximide Counterscreen for Small Molecule Inhibitors of Shiga Toxin; cell reporter, cycloheximide protein synthesis inhibition counterscreen; max response, %; hit rate 12% among 300,000; AID 2314, 2010; in the data active means max response mostly above about 13%, no sharp cut-off; inactive means mostly below about 14%; further: read at 38.3 µM for the half of the compounds with a filed dose
SARS PLpro yeast: qHTS of Yeast-based Assay for SARS-CoV PLP. hit rate 0.19% among 330,000. AID 485353, 2010. Potency, µM (titrated, usually from 32.9 µM), usual class: activators. S. cerevisiae expressing SARS-CoV PLpro, growth rescue; further: nearly all actives have a fitted effect of over 55% in size
LmPK inh: qHTS Assay for Inhibitors of Leishmania Mexicana Pyruvate Kinase (LmPK); Q27686; purified LmPK, Kinase-Glo ATP luminescence, 1 h; Potency, µM (doses to about 57.5 µM), hits mostly inhibitors; hit rate 0.37% among 290,000; AID 1721, 2009; active means well fitted curve in the direction sought with a large enough effect; inconclusive means small, poorly fitted or top-dose-only effect, or another doubt; inactive means no such curve, though single readings can be large; an effect the other way counts as inactive or inconclusive
Target sequence (Q27686 whole entry, looked up): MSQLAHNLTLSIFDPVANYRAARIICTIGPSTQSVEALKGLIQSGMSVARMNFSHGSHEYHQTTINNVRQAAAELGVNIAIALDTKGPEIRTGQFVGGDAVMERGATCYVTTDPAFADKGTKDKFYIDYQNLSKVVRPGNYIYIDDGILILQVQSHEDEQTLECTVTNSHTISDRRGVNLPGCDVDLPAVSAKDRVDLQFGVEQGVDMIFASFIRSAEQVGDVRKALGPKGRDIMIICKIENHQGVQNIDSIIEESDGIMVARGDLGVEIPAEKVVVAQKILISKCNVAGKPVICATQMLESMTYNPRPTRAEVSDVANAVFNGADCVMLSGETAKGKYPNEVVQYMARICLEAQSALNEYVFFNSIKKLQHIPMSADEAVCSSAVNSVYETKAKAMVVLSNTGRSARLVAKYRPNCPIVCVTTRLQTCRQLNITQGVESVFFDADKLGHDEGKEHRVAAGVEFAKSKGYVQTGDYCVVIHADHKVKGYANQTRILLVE
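Kinase-Glo luminescence read after 1 h RT reaction of 0.1 nM LmPK with 0.5 mM PEP and 0.1 mM ADP. Activity scaled between uninhibited and enzyme-free controls.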
Shiga inhibitor: A qHTS for Small Molecule Inhibitors of Shiga Toxin | Vero cells, Shiga toxin protein synthesis inhibition reporter | inhibition, % at 38.7 µM | hit rate 9.2% among 290,000; in the data active means inhibition mostly above about 28%, no sharp cut-off; inactive means mostly below about 43%
NS1 function inh: qHTS Assay for Inhibitors of Influenza NS1 Protein Function | Potency, µM (titrated, usually from 46.1 µM) | hit rate 0.4% among 270,000; further: actives are rising curves; nearly all actives have a fitted effect of over 50% in size
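S. cerevisiae expressing influenza A NS1, grown in glucose, washed, then diluted 1:100 into pH 6.0 -URA galactose medium with 23 nl compound. Growth recovery read as OD600; NS1-free strain serves as control.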
TbPYK inhibitor: qHTS of Trypanosoma Brucei Inhibitors. pyruvate kinase (Trypanosoma brucei), Q57TT1. TbPYK enzyme, Kinase-Glo Plus ATP luminescence, 45 min. Potency, µM (series often up to 76.8 µM), actives largely listed as inhibitors. hit rate 0.12% among 410,000; active means well fitted curve in the direction sought with a large enough effect; inconclusive means small, poorly fitted or top-dose-only effect, or another doubt; inactive means no such curve, though single readings can be large; an effect the other way counts as inactive or inconclusive; further: nearly all actives have a fitted effect of over 50% in size
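Luminescent Kinase-Glo Plus end-point after 45 min room-temperature reaction of T. brucei pyruvate kinase started with 130 uM ADP (final). Buffer TEA 50 mM pH 7.2 with KCl, MgCl2, BSA, Tween-20; titration-based qHTS with fitted concentration-effect curves.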
Hits are given with their value; - = inactive; ? = inconclusive; . = no result given; + = active, no number; [ ] = another dose, or the depositor's remark. Unless noted, the call rests on the fitted dose curve.

SMILES	CHX counter	SARS PLpro yeast	LmPK inh	Shiga inhibitor	NS1 function inh	TbPYK inhibitor
Cc1cccc(/C=C(\c2nc3ccccc3[nH]2)S(=O)(=O)c2ccccc2)c1	-	-	-	-	-	-
Cc1cccc(S(=O)(=O)NC(=O)C2(C)CCN2C(=O)C/C=C/c2ccccc2)c1 (stereo not drawn)	.	.	.	.	.	-
O=C1NCCC/C1=N\Nc1ccc(Br)cc1	8.2	-	-	-	-	-
Cc1ccc([C@@H]2[C@@H]3C(=O)N(C)C(=O)[C@@H]3[C@@H]3C(=O)Nc4ccccc4C(=O)N23)cc1	-	-	-	-	-	-
Cc1ccc2occ(CC(=O)Nc3ccc(S(=O)(=O)N4CCCC(C)C4)cc3)c2c1 (stereo not drawn)	.	.	.	.	.	-
CCN1CCc2[nH]c3ccccc3c2C1	-	-	-	-	-	-
Cc1cccc(NC(=S)NNC(=O)c2ccco2)c1	23	-	-	+	-	-
CCCNC(=O)C1(C)CCCN(C(=O)c2ccccc2OC(F)(F)F)C1 (stereo not drawn)	.	.	.	.	.	-
Cc1cc(C)nc(Nc2n[nH]c(-c3cccc4ccccc34)n2)n1	19	-	-	-	-	-
Cc1c(-c2nc(-c3ccc(C(F)(F)F)cc3)no2)n(C)oc1=O	69.5	-	-	128.9	-	-
O=c1n(Cc2ccccc2)nc2n1-c1ccccc1SC2	28	-	-	49	-	-
CS(=O)(=O)c1ccccc1COC(=O)Nc1ccc(Cl)cc1	21	-	-	-	-	-
CC1CCCN(Cc2c(O)ccc3c(=O)c(Oc4ccccc4Cl)c(C(F)(F)F)oc23)C1 (stereo not drawn)	.	.	.	.	.	-
O=C(NCCc1ccccc1Cl)c1ccc2c(=O)n(-c3ccccc3)c(=O)[nH]c2c1	.	.	.	.	.	-
Cc1sc2c(c1C)CN(Cc1ccncc1)CN2C(=O)c1ccco1	41.3	-	-	64.1	-	-
COc1cc(/C=N/NC(=O)c2cccs2)ccc1O	51.7	-	-	97.2	-	-
C=CCNC(=O)c1ccc(NC(=O)C2=CSCCO2)cc1	23.3	-	-	-	-	-
Cc1ccc(CN=c2c([N+](=O)[O-])nn(-c3cccc(C)c3)n2O)cc1	25	-	-	-	-	-
C=CCN=C1CCCc2c1[nH]c1ccc(C)cc21	30	-	-	50	.	-
Cc1cc(C(=O)NN=Cc2ccc(OC(=O)c3ccco3)cc2)c(C)o1	.	-	.	.	.	-
O=C(Nc1ccccc1Oc1ccccc1)[C@@H]1O[C@H](CO)[C@H](O)[C@H](O)[C@H]1O	.	.	.	.	.	-
Cc1c(N=Nc2c(-c3ccc([N+](=O)[O-])cc3)[nH]n(C(N)=S)c2=O)cccc1[N+](=O)[O-]	-	-	-	-	.	-
O=C(NCc1ccccc1Cl)c1ccc(Cn2c(SCc3ccccc3)nc3cccnc32)cc1	.	.	.	.	.	-
O=S(=O)(NCc1cn2ccccc2n1)c1cccs1	29	-	-	53	-	-
COc1ccccc1Cc1nc2ccccc2nc1SCC(=O)NCc1ccc(F)cc1	.	.	.	.	.	-
SMILES	CHX counter	SARS PLpro yeast	LmPK inh	Shiga inhibitor	NS1 function inh	TbPYK inhibitor
Cc1ccc(C2=C(O)c3ccccc3C(=O)C2=O)cc1	-	-	-	-	-	-
O=C(Nc1ccccn1)c1onc2c1CCCC2	29.7	-	11.2µM	-	-	?
CC(=NOC(=O)C1CCCCC1)c1nccs1	.	.	.	.	.	-
O=C(N/N=C/c1ccccc1OC(=O)c1ccc2c(c1)OCO2)c1cccc(F)c1	-	-	-	64.0	-	-
CCOc1ccc(-c2csc(NC(=O)c3ccc(S(=O)(=O)N4CCc5ccccc5C4)cc3)n2)cc1	-	-	-	-	-	-
Cc1ccc(SCc2nc3ccccc3[nH]2)cc1	45	-	-	130	-	-
Cc1ccc(CCNC(=O)CN(C)S(=O)(=O)c2ccc3c(c2)n(C)c(=O)c(=O)n3C)cc1	-	-	-	-	-	-
CN(C)C(=O)c1cc(C(=O)c2ccc(F)cc2C(F)(F)F)c[nH]1	-	-	-	-	-	-
Cc1ccc(S(=O)(=O)N(C)CC(=O)Nc2ccccc2N2CCCC2)cc1	.	-	.	.	.	-
CN(C(=O)CSc1cn(CC(=O)N2CCCCC2)c2ccccc12)c1ccccc1	.	.	.	.	.	-
Cc1nc2ccccc2c(=O)n1/N=C/c1ccccc1F	51.7	-	-	104.6	-	-
O=C(C1CCCCC1)N1C[C@H](n2cc(C3CC3)nn2)[C@@H](O)C[C@@H]1c1ccc(Cl)cc1	.	.	.	.	.	-
O=C(Nc1nc2ccccc2s1)C1=NN(c2ccccc2)C(=O)CC1	20	-	-	+	-	-
CC(C)C(=O)c1cn(CC(=O)NCc2ccco2)c2ccccc12	29.7	-	-	57.5	-	-
Cc1ccc(C(=O)Nc2ccc(-c3csc(C)n3)cc2)cc1	35	-	-	118	-	-
COc1ccc2oc(-c3ccncc3)cc(=O)c2c1	.	.	.	.	.	-
OCCCNc1ccccc1	.	.	.	.	.	-
COc1ccc(NC(=O)c2ccc(N(C)S(C)(=O)=O)cc2)cc1OC	-	-	-	-	-	-
O=C(CSc1nc2ccc(NC(=O)c3ccccc3C(=O)O)cc2s1)Nc1ccc(F)c([N+](=O)[O-])c1	-	-	-	30	-	-
CCCCNC(=O)C1CCN(c2nc3ccc(C)cc3[nH]2)CC1	.	.	.	.	.	-[15.4 µM]
O=C(NNC(=O)c1ccco1)c1ccccc1	19.3	-	-	-	-	-
Cc1ccc([C@H]2C[C@H](O)[C@@H](n3cc(COC(=O)c4ccccc4)nn3)CN2C(=O)c2cccs2)cc1	.	.	.	.	.	-
COc1ccc(N2C(=O)c3ccccc3NC2c2ccc(OC)c(Cn3nnc4ccccc43)c2)cc1 (stereo not drawn)	21	-	-	-	-	-
